Measured values reported in PubChem BioAssay AID1671190 (National Center for Advancing Translational Sciences (NCATS), 2021).
The campaign covered roughly 580,000 compounds. About 6,100 (1.1%) were called active. Not shown: some 15% with an inconclusive outcome. The call rests on the fitted dose curve; in most records, active means well fitted inhibition curve with a large enough effect; inconclusive means small, poorly fitted or top-dose-only effect, or another doubt; inactive means no such curve, though single readings can be large or run the other way. What follows is part of a selection rich in actives, with near analogues and random picks from the rest. Entries that show only a call come without a potency.

target: Polyunsaturated fatty acid lipoxygenase ALOX12 (Homo sapiens) (UniProt P18054); test: Primary qHTS assay for inhibitors of human arachidonate 12S-lipoxygenase (ALOX12): Round 2; settings: purified 12hLO, xylenol orange hydroperoxide absorbance; series mostly up to 108 µM
From the text: Assay Provider: Theodore R. Holman Ph.D. University of California, Santa Cruz, California Human lipoxygenase 12hLO is a member of the closely related lipoxygenase family of enzymes which catalyze the site-specific oxidation of arachidonic acid to various hormone precursor molecules and as such is a candidate for drug development in a variety of disease areas, such as cancer and inflammation. Inhibition of 12hLO activity was screened by utilizing arachidonic acid as a substrate. The extent of hydroperoxide product formation was measured by a secondary chromogenic reaction in which xylenol orange (XO, Sigma-Aldrich, cat. number 39,818-7) reacts with the ferric ions produced from the reaction between the hydroperoxide and ferrous ions. The Fe (III)-XO complex is characterized with red-shifted absorbance at 560 nm. A purified preparation of human 12hLO was supplied by Dr. Holman laboratory, University of California, Santa Cruz.
PROTOCOL TABLE SEQUENCE No. (e.g., 1, 2, 3, etc.); […] (e.g., Cells, Incubation, Reagent, etc.); VALUE; DESCRIPTION 1; Enzyme; 3 uL; 150 nM 12hLO enzyme solution dispensed in 1536-well Greiner black, clear bottom plates. 2; Compound; 23 nL; compounds and controls were added. 3; Incubate; 15 min; room temperature. 4; Substrate; 1 uL; 40 uM arachidonic acid (final concentration). 5; Incubate; 30 min; room temperature. 6; Reagent; 4 uL; Fe-XO solution was added to each well. 7; Incubation; 30 min; room temperature 8; Detector; absorbance; Read 1 at 405 nm absorbance using ViewLux (Perkin-Elmer) CCD imager. 9; Detector; absorbance; Read 2 at 573 nm absorbance using ViewLux (Perkin-Elmer) CCD imager. NOTES (numbers refer to sequence above) 1; 150 nM 12hLO (final concentration) in buffer solution (25 mM Hepes, 0.01% Triton X-100, pH 7.0) was dispensed in columns 1, 2, 5-48. Column 1 is neutral (100% activity). Buffer only was dispensed in columns 3 and 4 as no enzyme negative controls. The plates were covered with metal lids with gas-exchange holes. 2; Compounds were pin transferred via a Kalypsys Pin Tool (Wako USA) in column 5-48. Control compound was transferred in column 2, titration of nordihydroguaiaretic acid (NDGA, Sigma-Aldrich, N5023) with top concentration of 20 mM in DMSO then 1:3 dilution in duplicate. Dilution factor of 23 nL into 4 uL final assay volume. 3; Covered assay plates were incubated for 15 min at room temperature. 4; Substrate was added to start the reaction; 40 uM arachidonic acid (Sigma-Aldrich, St. Louis, MO) was dispensed throughout the plate. 6; Chromogenic detection reagent solution (divalent iron/xylenol orange, Fe-XO) was added to each well: 200 uM xylenol orange, 300 uM ferrous ammonium sulfate prepared freshly in 50 mM sulfuric acid. 8, 9; Two absorbance readouts were obtained at 405 nm and at 573 nm using a ViewLux high-throughput CCD plate imager (Perkin-Elmer). The 573 to 405 (Read 2 / Read 1) absorbance ratio was used to compute reaction progress.
Potency means the concentration at half of the fitted maximal effect.

Chain of Polyunsaturated fatty acid lipoxygenase ALOX12 (Homo sapiens) (P18054 whole entry, looked up): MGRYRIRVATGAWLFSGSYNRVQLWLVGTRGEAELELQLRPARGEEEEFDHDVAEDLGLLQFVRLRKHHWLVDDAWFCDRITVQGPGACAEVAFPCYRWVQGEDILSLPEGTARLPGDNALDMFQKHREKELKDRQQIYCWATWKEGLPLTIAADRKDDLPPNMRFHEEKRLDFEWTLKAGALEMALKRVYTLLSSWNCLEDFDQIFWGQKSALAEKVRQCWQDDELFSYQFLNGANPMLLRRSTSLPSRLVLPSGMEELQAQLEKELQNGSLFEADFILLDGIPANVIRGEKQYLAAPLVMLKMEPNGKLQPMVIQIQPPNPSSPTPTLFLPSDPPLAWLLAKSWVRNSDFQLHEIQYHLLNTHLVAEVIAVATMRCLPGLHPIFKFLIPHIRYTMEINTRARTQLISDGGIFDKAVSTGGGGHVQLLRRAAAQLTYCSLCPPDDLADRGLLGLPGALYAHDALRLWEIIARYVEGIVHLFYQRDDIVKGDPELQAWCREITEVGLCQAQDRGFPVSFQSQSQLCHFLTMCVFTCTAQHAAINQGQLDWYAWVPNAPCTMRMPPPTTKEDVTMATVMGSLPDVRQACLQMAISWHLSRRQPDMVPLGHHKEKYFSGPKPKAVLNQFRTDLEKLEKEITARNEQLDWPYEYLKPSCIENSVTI

Row | Compound | Potency
1 | CCCc1nc(-c2ccccc2O)n(-c2ccccc2)n1 | inactive
2 | CCCOc1ccc(C2C(C(=O)c3ccc(C)o3)=C(O)C(=O)N2CCCn2ccnc2)cc1 (centres undefined) | inactive
3 | Cc1ccc(C(=O)NC(C)C)c(Cl)c1 | inactive
4 | CC(C)c1ccc(/C=N/NC(=O)c2cc(C3CC3)nc3ccccc23)cc1 | inactive
5 | CN(C)c1ccc(C=C2C(=O)OC3(CCCC3)OC2=O)cc1 | 44.7 µM (active)
6 | O=C(/C=C/c1ccco1)NC1CCC(c2ccccc2)CC1 (centres undefined) | 7.94 µM (active)
7 | O=C(COC(=O)/C=C/c1ccc(Cl)cc1)NC1CCS(=O)(=O)C1 (centres undefined) | inactive
8 | O=C(c1n[nH]c2c1CCCC2)N1CCC2(CC1)NC(=O)N(c1ccc(F)cc1)N2 | 1.41 µM (active)
9 | COc1ccccc1C(=O)N1CCc2c(nc3cc(-c4ccccc4Cl)[nH]n3c2=O)C1 | inactive
10 | COC(=O)c1ccc2nc(C3CCCCC3)c(Cc3cccc(F)c3)n2c1 | inactive
11 | CN(C)C(=O)C(NCCc1c[nH]c2ccccc12)c1ccccc1 (centres undefined) | inactive
12 | CCCn1c(C)c(C)c(-c2nc3ccccc3[nH]2)c1NC(=O)CC(C)C | inactive
13 | Cc1cccnc1NC(=O)c1ccc2nc(C)c(C)nc2c1 | inactive
14 | Cc1ccc2cccc(NC(=O)c3ccccc3C)c2n1 | inactive
15 | Cc1ccccc1N1CCN(S(=O)(=O)c2ccc3ccccc3c2)CC1 | inactive
16 | CC(=O)N1CCN(C(C(=O)O)c2cn(CCC(=O)O)c3cc(Br)ccc23)CC1 (centres undefined) | inactive
17 | CC(=O)NC1(C)CCN(Cc2cccc(-c3ccc(C(=O)c4ccccc4)cc3)c2)C1 (centres undefined) | 39.8 µM (active)
18 | CS(=O)(=O)c1ccc(C(=O)NNC(=O)c2cccs2)cc1 | inactive
19 | Cc1[nH]c2ccccc2c1/C=N/c1sc2c(c1C#N)CCC(C)C2 (centres undefined) | 22.4 µM (active)
20 | O=C(NC1CCS(=O)(=O)C1)c1cc2ccccc2oc1=O (centres undefined) | inactive
21 | COc1ccc(-c2cc(NC=O)c3ncc(-c4ccccc4)n3c2)cc1OC | inactive
22 | O=C1OC(C2CC2)c2cc3c(cc21)OCCO3 (centres undefined) | inactive
23 | CCNC(=O)O[C@@H]1CO[C@H]2[C@@H]1OC[C@@H]2NC(=S)Nc1cccc2ccccc12 | 56.2 µM (active)

Row | Compound | Potency
24 | O=C(NCCCNC(=O)c1nc2ccccc2c(=O)[nH]1)c1cccnc1 | inactive
25 | O=C(O)c1ccc2nc[nH]c2c1 | inactive
26 | CCOC(=O)Cn1c2c(c(-c3ccccc3OC)cc1=O)CCCC2 | inactive
27 | COc1ccc(C(=O)NC(=S)NNC(=O)CCc2ccccc2)cc1 | 12.6 µM (active)
28 | Nc1nonc1C(=O)N1CCN(C(=O)Nc2ccccc2)CC1 | inactive
29 | N#CCCn1cc(C(=O)CN2C(=O)NC3(CCOc4ccccc43)C2=O)c2ccccc21 (centres undefined) | inactive
30 | Cc1cc(CN2CCN(Cc3nc(C(C)(C)C)no3)CC2)no1 | inactive
31 | Cc1ccccc1CNC(=O)c1cc(-c2ccncc2)nc2ccccc12 | inactive
32 | CC(C)OC(=O)c1ccc(NCc2cc(O)ccc2O)cc1Cl | 10 µM (active)
33 | COc1ccc(N2C(=O)C(C)(C)CS2(=O)=O)cc1S(=O)(=O)Nc1ccc(F)c(Cl)c1 | inactive
34 | COc1ccc(C(O)(C2CCCCC2)C(CN2CCCC2)c2ccccc2)cc1 (centres undefined) | inactive
35 | O=C(C(c1ccccc1)c1ccccc1)N(Cc1ccco1)C1CC1 | inactive
36 | CCOC(=O)Cn1c(=O)n(-c2ccccc2OC)c2nc(-c3cccc(F)c3)nc(C(N)=O)c21 | 11.2 µM (active)
37 | C[C@H]1CN(C(=O)Nc2ccc(F)cc2)C[C@@H]1c1nc(-c2ccccc2)no1 | inactive
38 | O=C(NC(=S)Nc1ccc(S(=O)(=O)Nc2ncccn2)cc1)c1cccc(Br)c1 | 20 µM (active)
39 | CC1(C)[C@H]2CC[C@@H](CNC(=O)c3ccccc3F)[C@@H]1C2 | inactive
40 | CN(C)S(=O)(=O)c1ccc(C(=O)NCCN=C2NS(=O)(=O)c3ccccc32)cc1 | inactive
41 | C=CCNc1nc(C)nc(OC)n1 | inactive
42 | O=C(CN1CCN(C/C=C/c2ccccc2)CC1)Nc1ccc(F)cc1F | inactive
43 | Cc1ccc(CN2CCC3(Cc4ccccc4CNC3=O)C2)cc1 (centres undefined) | 28.2 µM (active)
44 | Fc1ccccc1-c1n[nH]c2c1CN(Cc1cccc3c1OCO3)CC2 | inactive
45 | O=C(CCC1CCCCC1)NC(N1CCCCC1)(C(F)(F)F)C(F)(F)F | inactive
46 | Cc1cc2c(cn1)C(=O)c1ccccc1-2 | inactive

Row | Compound | Potency
47 | O=C(NN=Cc1ccco1)C(=O)Nc1ccc(Cl)c([N+](=O)[O-])c1 | inactive
48 | CCCCN1CC(C(=O)Nc2ccc(C(=O)Nc3ccccc3F)cc2)CC1=O (centres undefined) | inactive
49 | O=CN1CCN(C(=O)CCC(=O)O)CC1 | inactive
50 | NS(=O)(=O)c1ccc2nc(NC(=O)COc3ccccc3)sc2c1 | inactive
51 | O=C(CCNC(=O)N1CCN(C(=O)c2cc3ccccc3[nH]2)CC1)NCc1ccccn1 | inactive
52 | CC1(c2ccccc2)N(Cc2ccccc2F)C(=O)OC12CCN(Cc1c[nH]c3ccccc13)CC2 (centres undefined) | 28.2 µM (active)
53 | Cc1cccc(OCC(O)CNC23CC4CC(CC(C4)C2)C3)c1 (centres undefined) | inactive
54 | O=C(CSc1nnc(Cc2ccccc2)n1-n1cccc1)Nc1ccccc1 | inactive
55 | COc1ccc(CNC(=O)C(C)[C@@H]2CCc3c(C)cc(OCCN4CCOCC4)c(C)c3C2)cc1 (some centres undefined) | inactive
56 | CC(C)CCN1CC2(CCCN(C(=O)c3ccn(C)c(=O)c3)C2)CCC1=O (centres undefined) | inactive
57 | CCC(=O)Nc1cccc(C(=O)OCc2cc(=O)n3nc(CC)sc3n2)c1 | inactive
58 | CCc1nnsc1C(=O)N(C)Cc1c(F)cccc1Cl | inactive
59 | N#Cc1nc(-c2ccc(S(=O)(=O)N3CCOCC3)cc2)oc1NCCN1CCOCC1 | inactive
60 | COc1cc(/C=N/Nc2ccc(C)cc2)cc(Br)c1O | 10 µM (active)
61 | O=C(COC(=O)CNC(=O)c1cccc(Cl)c1)Nc1ncc(C(F)(F)F)cc1Cl | inactive
62 | CCN(CC)S(=O)(=O)c1ccc(Sc2nnc(C)s2)nc1 | inactive
63 | OC(CNCCc1ccc(Cl)cc1Cl)COc1ccccc1 (centres undefined) | 12.6 µM (active)
64 | CCN(c1ccc(NC(=O)c2cnc3ccccc3n2)cc1)C(C)C | inactive
65 | CC(C)CCC(=O)Nc1cc(S(=O)(=O)N2CCOCC2)ccc1N1CCCC1 | inactive
66 | Cc1cc(S(=O)(=O)N2CCCN(C)c3ccccc32)ccc1F | inactive
67 | CC(C)(C)C(=O)N1CCC(c2nn(-c3ccc(F)cc3)c(=O)[nH]2)CC1 | inactive
68 | COC(=O)c1cc(C)nc2c1c(=O)n(Cc1cccc(Cl)c1)c(=O)n2-c1ccccc1 | inactive
69 | N#CC1(Nc2ccc3c4c(cccc24)CC3)CCCCC1 | 31.6 µM (active)
